{"source": "PubChem BioAssay (NCI)", "note": "Compounds without any hit were thinned out: in the full panel of roughly 83,000, 20% have a hit.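 Note: values are percent growth. 100 is the growth of untreated cells, values between 100 and 0 indicate rising inhibition; between -100 and 0 indicates cell death.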 Active and inactive are the calls of the source. Rule for the calls: active = growth percent below 10; inactive = the rest.", "data": [{"tested_on": "NCI-H522 lung", "assay": "NCI-60 one-dose screen, 48 h (100 = growth as untreated, 0 = no growth, -100 = all killed)", "conditions": "10 µM unless noted", "values": [{"smiles": "C=C1C(=O)O[C@H]2[C@H]1CC/C(COC(=O)NCCc1c[nH]c3ccccc13)=C\\CC[C@@]1(C)O[C@@H]21", "growth": "-85.7% (active)"}, {"smiles": "C/C(=N\\Nc1cc(C)c2ccccc2n1)c1ccccn1", "growth": "-25.7% (active)"}, {"smiles": "COC(=O)CNc1nc(N(C)O)nc(N(C)O)n1", "growth": "53.2% (inactive)"}, {"smiles": "Cc1ccc(-c2nc([P+](c3ccccc3)(c3ccccc3)c3ccccc3)c(N3C[C@H]4C[C@H](C3)c3cccc(=O)n3C4)o2)cc1", "growth": "74.3% (inactive)"}, {"smiles": "COC(=O)[C@]12CC[C@@H](C)[C@H](C)[C@@H]1C1=CC[C@@H]3[C@@]4(C)CC(=O)[C@H](OC(=O)c5ccco5)[C@@]5(C)COC(=C45)C[C@@]3(C)[C@]1(C)CC2", "growth": "26.9% (inactive)"}, {"smiles": "COc1ccc(/C=C/C(=O)NCC(C)O)cc1", "note": "(stereo not drawn)", "growth": "85% (inactive)"}, {"smiles": "Cc1nn(-c2ccc(Cl)cc2)c(=O)n1CCn1cnc2ccccc21", "growth": "85.3% (inactive)"}, {"smiles": "CN1CCN(CCOc2ccc(-c3cnc4c(-c5ccccc5F)cnn4c3)cc2)CC1", "growth": "66.8% (inactive)"}, {"smiles": "O=C(NO)c1ccc(Cn2c(=O)n(-c3ccccc3)c(=O)c3ccccc32)cc1", "growth": "-21.7% (active)"}, {"smiles": "COc1cccc2c1C(=O)c1c(O)c3c(c(O)c1C2=O)C[C@@](O)(C(=O)CO)C[C@@H]3OC1C[C@H](N)[C@H](O)[C@H](C)O1", "note": "(stereo partly drawn)", "growth": "-61.1% (active)"}, {"smiles": "CCC(CC)C(=O)OC(C)COc1ccc(C(C)(C)C)cc1", "note": "(stereo not drawn)", "growth": "70.5% (inactive)"}, {"smiles": "Nc1ccc(Cl)cn1", "growth": "82.9% (inactive)"}, {"smiles": "CN1CCN(CCOc2ccc(-c3cnc4c(-c5cccc(F)c5)cnn4c3)cc2)CC1", "growth": "82% (inactive)"}]}]}
